Data taken from PubChem BioAssay AID1159580 (chemical genetic matrix, 2015).
Where “and” joins values, the source holds several entries; their conditions need not be identical. Equal values may be shown once. The campaign covered roughly 5,500 compounds. About 2,000 (36%) were called active. Roughly 18% stayed inconclusive and do not appear here. Cut-off read from the data, not from the text of the source: active = normalized growth mostly below about 0.91 (no sharp cut-off); inconclusive = no clear call, values can overlap the other calls; inactive = mostly above about 0.92. The list shows a part of the results.

Assay: chemical genetic growth profiling, strain panel (AID 1159580);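 note: tested at 20 µM; growth read once vehicle control cultures reached saturation at 30 °C; 1 = growth at the plate median or of vehicle wells; lower values mean less growth of the strain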
Conditions: S. cerevisiae deletion strains, growth OD

Measured: normalized growth

O=C(C1CCCCC1)N1CC(=O)N2CCc3ccccc3C2C1 (stereo not drawn)
inactive: locus YAL021C, strain ccr4, active compounds read low 0.999 | locus YAL026C, strain drs2, active compounds read low 1 | locus YAL030W, strain snc1, active compounds read low 1.01 | locus YAL040C, strain CLN3, active compounds read low 1.05 | locus YBL061C, strain skt5, active compounds read low 1.01 | locus YBR009C, strain hhf1, active compounds read low 1.01 | locus YBR021W, strain FUR4, active compounds read low 0.993 | locus YBR023C, strain chs3, active compounds read low 1.02 | locus YBR171W, strain sec66, active compounds read low 1.01 | locus YBR229C, strain ROT2, active compounds read low 1 | locus YBR231C, strain swc5, active compounds read low 0.983 | locus YBR279W, strain paf1, active compounds read low 1.01 | locus YCL011C, strain gbp2, active compounds read low 1.03 | locus YCL016C, strain dcc1, active compounds read low 1.04 | locus YCL029C, strain bik1, active compounds read low 1.01 | locus YCL061C, strain MRC1 (second series), active compounds read low 1 | locus YCL061C, strain MRC1, active compounds read low 1.01 | locus YCL069W, strain vba3, active compounds read low 1.01 | locus YCR088W, strain abp1, active compounds read low 1.01 | locus YDL005C, strain med2, active compounds read low 1.01 | locus YDL035C, strain GPR1, active compounds read low 1 | locus YDL040C, strain nat1, active compounds read low 0.992 | locus YDL074C, strain BRE1, active compounds read low 1.01 | locus YDL101C, strain DUN1, active compounds read low 1.01 | locus YDL134C, strain PPH21, active compounds read low 1 | locus YDL185W, strain tfp1, active compounds read low 1.01 | locus YDL192W, strain arf1, active compounds read low 1.01 | locus YDR001C, strain nth1, active compounds read low 1 | locus YDR069C, strain doa4, active compounds read low 0.978 | locus YDR101C, strain arx1, active compounds read low 1.03 | locus YDR137W, strain rgp1, active compounds read low 1.03 | locus YDR159W, strain sac3, active compounds read low 0.976 | locus YDR162C, strain NBP2, active compounds read low 1 | locus YDR195W, strain ref2 0.981 | locus YDR297W, strain sur2, active compounds read low 1.01 | locus YDR318W, strain mcm21, active compounds read low 1.02 | locus YDR334W, strain swr1, active compounds read low 1.01 | locus YDR335W, strain msn5, active compounds read low 0.999 | locus YDR363W, strain ESC2, active compounds read low 1.04 | locus YDR388W, active compounds read low 1.01 | locus YDR392W, strain spt3, active compounds read low 0.862 | locus YDR502C, strain sam2, active compounds read low 1.01 | locus YEL003W, strain gim4, active compounds read low 0.995 | locus YEL037C, strain rad23, active compounds read low 0.999 | locus YEL061C, strain CIN8 (second series), active compounds read low 1 | locus YEL061C, strain CIN8, active compounds read low 1 | locus YER002W, strain NOP16, active compounds read low 1.01 | locus YER015W, strain faa2, active compounds read low 1 | locus YER016W, strain bim1, active compounds read low 0.989 | locus YER110C, active compounds read low 1.02 | locus YER111C, strain swi4, active compounds read low 1 | locus YER155C, strain BEM2 (second series), active compounds read low 0.913 | locus YER155C, strain BEM2, active compounds read low 1 | locus YER167W, strain BCK2, active compounds read low 1 | locus YFR010W, strain ubp6, active compounds read low 1.01 | locus YGL078C, strain dbp3, active compounds read low 1.01 | locus YGL086W, strain mad1, active compounds read low 1.01 | locus YGL167C, strain pmr1, active compounds read low 1.01 | locus YGL173C, strain kem1, active compounds read low 1 | locus YGL227W, strain vid30, active compounds read low 1.01 | locus YGL240W, strain doc1, active compounds read low 0.978 | locus YGL248W, strain PDE1, active compounds read low 1.01 | locus YGL253W, strain hxk2, active compounds read low 0.982 | locus YGR078C, strain PAC10, active compounds read low 1 and 1.01 | locus YGR135W, strain pre9, active compounds read low 0.998 | locus YGR252W, strain gcn5, active compounds read low 0.953 | locus YHR013C, strain ard1, active compounds read low 0.988 | locus YHR027C, strain rpn1, active compounds read low 1.01 | locus YHR030C, strain SLT2, active compounds read low 1 and 1.01 | locus YHR079C, strain IRE1 (second series), active compounds read low 1.01 | locus YHR079C, strain IRE1, active compounds read low 1.01 | locus YHR094C, strain hxt1, active compounds read low 1.01 | locus YHR129C, strain ARP1, active compounds read low 0.992 | locus YHR142W, strain chs7, active compounds read low 1 | locus YHR200W, strain rpn10, active compounds read low 1.01 | locus YIL066C, strain RNR3, active compounds read low 1.01 | locus YIL073C, strain SPO22, active compounds read low 1.01 | locus YIL125W, strain kgd1, active compounds read low 1.01 | locus YIR030C, strain dcg1, active compounds read low 1.01 | locus YJL092W, strain hpr5, active compounds read low 1 | locus YJL095W, strain BCK1 (second series), active compounds read low 1.01 | locus YJL095W, strain BCK1, active compounds read low 0.974 and 1.03 | locus YJL115W, strain asf1, active compounds read low 1.01 | locus YJL129C, strain trk1, active compounds read low 0.997 | locus YJL134W, strain LCB3, active compounds read low 1 | locus YJL154C, strain vps35, active compounds read low 1 | locus YJL164C, strain tpk1, active compounds read low 1.02 | locus YJL166W, strain qcr8, active compounds read low 1.02 | locus YJL168C, strain set2, active compounds read low 1.01 | locus YJL187C, strain SWE1 (second series), active compounds read low 1.01 | locus YJL187C, strain SWE1, active compounds read low 1.01 | locus YJR043C, strain POL32, active compounds read low 1.01 | locus YJR066W, strain TOR1, active compounds read low 0.939
